PubChem BioAssay (NCI)
Compounds without any hit were thinned out: in the full panel of roughly 83,000, 20% have a hit.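 Values shown are percent growth following 48 h exposure of cells in 96-well plates to a single concentration of compound; below 10 was considered active.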 Active and inactive are the calls of the source.

What follows are molecules tested on OVCAR-8 ovarian (assay: NCI-60 one-dose screen, 48 h (100 = growth as untreated, 0 = no growth, -100 = all killed)). Conditions: 10 µM unless noted.
Experimental: Growth inhibition of the OVCAR-8 human tumor cell line is measured as a screen for anti-cancer activity. Cells are grown in 96 well plates and exposed to the test compound for 48 hours. Compounds are tested at a single concentration, which is 10^-5 M for most compounds. The reported endpoint is percent growth (GI% or GIPRCNT), where numbers from 0 - 100% represent growth inhibition, and numbers from -100% - 0 represent cell death. For example, a value of 40 represents 60% growth inhibition. A value of 0 means no net growth occurred over the course of the experiment. A value of -40 indicates 40% of cells at the beginning of the experiment died by the end of the experiment. A value of -100 means all cells are dead at the end of the experiment.
NCI-60 Human Tumor Cell Lines Screen was performed using the standard one-dose NCI protocol, which is described in more detail at https://dtp.cancer.gov/discovery_development/nci-60/default.htm.
Compounds with GIPRCNT values below 10 were considered active. Activity score was based on GIPRCNT using the following formula: […]
Score is 0 for GIPRCNT values of 100 or above, 50 for GIPRCNT values of 0, and 100 for GIPRCNT values of -100.
For `CCOc1cc(F)c([N+](=O)[O-])cc1[N+](=O)[O-]`, the growth was 19.6% (inactive). With `CCOC(=O)c1[nH]c(C#N)c(C(=O)OCC)c1C` the growth was 94.8% (inactive). In the case of `O=[N+]([O-])CC(O)c1ccccc1` (stereo not given), the growth is reported as 97.7% (inactive). In the case of `O=C(Nc1ccc(Cl)c(Cl)c1)OCc1ccco1`, the growth is reported as 47.1% (inactive). With `N#C/C(=N\Nc1ccc(Cl)cc1)C(=O)C1CC1` the growth was 63.3% (inactive). For `CCCCCCCCCCCC[n+]1ccc(CCCCCCCCC)cc1`, the growth was -80.4% (active). For `O=Nc1ccc2ccccc2c1O`, the growth was 6.45% (active). With `O=C1C=CC(=O)N1c1cccc2c1CCCC2` the growth was 110% (inactive). In the case of `CC1(C)OC2C(COC(c3ccccc3)(c3ccccc3)c3ccccc3)OC(c3c[nH]c4c(N)ncnc34)C2O1` (stereo not given), the growth is reported as 56.1% (inactive). With `C(=N\Nc1ccc2ccccc2n1)/c1ccccn1` the growth was 18.5% (inactive). For `Cc1cc(=O)oc2cc(O)cc(O)c12`, the growth was 105% (inactive). For `O=C/C=C/c1ccc([N+](=O)[O-])cc1`, the growth was 100% (inactive). With `CCOC(=O)C1(C)CCCC1N` (stereo not given) the growth was 106% (inactive). With `O=[N+]([O-])c1ccc(C2N(Cc3ccc(Cl)cc3)CCN2Cc2ccc(Cl)cc2)cc1` the growth was 91% (inactive). With `O=C1C=Cc2ccccc2/C1=C/c1nc(-c2ccccc2)oc1O` the growth was 94.7% (inactive). With `COC(=O)c1nc(=S)[nH]c(C(=O)OC)c1C(=O)c1ccc(Cl)c(Cl)c1` the growth was 111% (inactive). `Oc1cc(Cl)ccc1Cc1ccc(Cl)cc1O` was tested, and the growth was 64.6% (inactive). With `CC(=O)C1Cc2ccccc2C1=O` (stereo not given) the growth was 119% (inactive). For `CCN(CC)CCNc1ccc([N+](=O)[O-])c2sc3ccccc3c(=O)c12`, the growth was 19.1% (inactive). `O=C1C=CC(=O)N1c1cc(Cl)c(Cl)cc1Cl` was tested, and the growth was 102% (inactive). For `COc1ccc2nc3cc([N+](=O)[O-])ccc3c(NNc3ccccc3)c2c1`, the growth was 81.7% (inactive). With `O=[N+]([O-])c1ccc(C(Br)c2ccc([N+](=O)[O-])cc2)cc1` the growth was 63.2% (inactive). In the case of `Nc1cccc2cccc([N+](=O)[O-])c12`, the growth is reported as 108% (inactive). In the case of `NC(=S)N/N=C\c1nccc2c(N)cccc12`, the growth is reported as 15.8% (inactive). In the case of `CCOC(=O)C1=NN(c2ccccc2)C(=O)/C1=C\N1C(=O)/C(=C/c2cccc(O)c2)SC1=S`, the growth is reported as 95.8% (inactive). With `COc1ccc2c(c1)c(CC(=O)O)c(C)n2C(=O)c1ccc(Cl)cc1` the growth was 104% (inactive). For `O=C(c1ccccc1)C(O)C(Br)(CBr)c1ccccc1` (stereo not given), the growth was 93.2% (inactive). For `CCCCCCCCCCCC[N+]1(CCCCCCCCCCCC)CCCC(C)C1` (stereo not given), the growth was -92.1% (active). `NCCCN(CCCN)CCCNCc1c2ccccc2c(CNCCCN(CCCN)CCCN)c2ccccc12` was tested, and the growth was 98.5% (inactive). For `CC(C)N=C(N)/N=C(\N)Nc1ccc2ccc3ccccc3c2c1`, the growth was -60.2% (active). `COc1cc(-c2ccc(-[n+]3nc(-c4ccc([N+](=O)[O-])cc4)nn3-c3ccc([N+](=O)[O-])cc3)c(OC)c2)ccc1-[n+]1nc(-c2ccc([N+](=O)[O-])cc2)nn1-c1ccc([N+](=O)[O-])cc1` was tested, and the growth was 30.5% (inactive). `CN(C)CCN(C)CC(C)(C)C(=O)/C=C/c1ccc(Cl)c(Cl)c1` was tested, and the growth was -86.5% [100 µM] (active). With `CC(=O)Nc1ccc(C(=O)CCl)cc1` the growth was 92.1% (inactive). With `Clc1ccc(Cc2nc3ccccc3s2)cc1` the growth was 102% (inactive). `CCCCOS(=O)(=O)c1ccccc1` was tested, and the growth was 120% (inactive). In the case of `O=C(/C=C/c1ccccc1)c1ccccc1O`, the growth is reported as 87.7% (inactive). For `O=C(c1ccccc1)C(Br)C(Br)c1ccccc1` (stereo not given), the growth was 78.8% (inactive). `CCCCCCCCCCCCN1C(C)=CS/C1=C\C=C\c1scc(C)[n+]1CCCCCCCCCCCC` was tested, and the growth was -8.26% (active). With `Cc1nnc(N/N=C/c2ccc([N+](=O)[O-])o2)[nH]c1=O` the growth was 21.1% (inactive). In the case of `Cc1cc(Br)c2nsnc2c1[N+](=O)[O-]`, the growth is reported as 52.8% (inactive).
